High-throughput results (PubChem)
Most compounds without a hit are left out; they make up all but 19% or so of the library.
Lassa entry inh: Lassa virus entry inhibition | Potency, µM (doses to about 37.9 µM), inactives show at the top dose activity change, negative = inhibition, most hits filed as inhibitors | AID 540256 | actives 1.2% (n = 300,000) | Lassa virus pseudotype entry inhibition, cell reporter; calls by dose curve; tested in HEK293 cells; also: potency is read from the fitted curve at half-maximal effect; % is scaled to controls: 0 for no effect and ±100 for the full control effect; nearly all actives have a fitted effect of over 50% in size
Pf growth 96h: inhibits malaria parasite growth, 96 h | actives 6.9% (n = 320,000) | AID 504834 | Potency, µM (doses to about 28.7 µM), for the others: at the top dose activity change, negative = inhibition, actives largely listed as inhibitors | P. falciparum luciferase reporter growth, 96 h; also: potency is read from the fitted curve at half-maximal effect; % is scaled to controls: 0 for no effect and ±100 for the full control effect
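Cell-based qHTS: luciferase-tagged P. falciparum in erythrocytes (2% hematocrit, 0.05% parasitemia final) incubated with compounds for 96 hours, 37 C, 5% CO2; luciferase detection reagent then added and luminescence measured.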
CHX counter: counter-screen hit for Shiga toxin inhibitors, cycloheximide; max response, %; actives 12% (n = 300,000); cell reporter, cycloheximide protein synthesis inhibition counterscreen; in the data active = max response mostly above about 13%, no sharp cut-off; inactive = mostly below about 14%; also: read at 38.3 µM for the half of the compounds with a filed dose; 0% is about no effect
Pf growth 48h: P. falciparum growth inhibition at 48 hours (one generation) | P. falciparum luciferase growth in erythrocytes, 48 h | Potency, µM (highest dose often 28.7 µM), inactives show top-dose activity change, negative = inhibition, hits mostly inhibitors | AID 504832 | actives 5.9% (n = 310,000); also: potency is read from the fitted curve at half-maximal effect; % is scaled to controls: 0 for no effect and ±100 for the full control effect
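Luciferase-expressing P. falciparum in infected erythrocytes (2% hematocrit, 0.1% parasitemia final) in RPMI 1640/0.5% Albumax were exposed to compound for 48 hours at 37 C, 5% CO2; growth read as luminescence.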
Shiga toxin inh: blocks Shiga toxin action in Vero cells; Vero cells, Shiga toxin protein synthesis inhibition reporter; inhibition, % at 38.7 µM; actives 9.2% (n = 290,000); AID 2315; in the data active = inhibition mostly above about 28%, no sharp cut-off; inactive = mostly below about 43%; also: 0% is about no effect
Marburg entry inh: blocks Marburg virus binding to or entry into cells; Marburg virus pseudotyped entry inhibition, cell reporter; Potency, µM (doses to about 37.8 µM), inactives show at the top dose activity change, negative = inhibition, usual class: inhibitors; actives 1.8% (n = 300,000); AID 540276; calls by dose curve; tested in HEK293 cells; also: potency is read from the fitted curve at half-maximal effect; % is scaled to controls: 0 for no effect and ±100 for the full control effect
Active calls of the source: *; ? = inconclusive; . = no result shown; + = active, no number; [ ] = another dose, or the depositor's remark. Unless noted, calls follow the shape of the dose curve; as a rule, active = well fitted inhibition curve with a large enough effect; inconclusive = small, poorly fitted or top-dose-only effect, or another doubt; inactive = no such curve, though single readings can be large or run the other way.

SMILES	Lassa entry inh	Pf growth 96h	CHX counter	Pf growth 48h	Shiga toxin inh	Marburg entry inh
CC(C(=O)c1ccc(-c2ccccc2)cc1)[n+]1cccc(C(N)=O)c1 (configuration not stated)	?	9.3µM*	1	3%	-7	12%
CCc1noc(-c2ccc(NC(C)c3ccccc3)c([N+](=O)[O-])c2)n1 (configuration not stated)	1%[46.1 µM]	.	.	.	.	1%[46.1 µM]
O=C(NNC(=S)Nc1ccc(F)cc1)C1CC1c1ccc(Cl)cc1 (configuration not stated)	0.41µM*	7%	3	25%	8	0%
O=C(CN1CCOCC1)Nc1nc2ccc(Cl)cc2s1	.	26%	22*	52%	38	.
O=C(c1cc(-c2ccccc2O)on1)N1CCOCC1	-10%	212%	31*	114%	80*	-8%[46.1 µM]
CC(C)OP(=O)(c1ccc(N(C)C)cc1)C(O)c1ccccc1F (configuration not stated)	16%	-7%	-1	-2%	6	0%
O=C(NC1CCOC1)c1cc(COc2cccc(C(F)(F)F)c2)on1 (configuration not stated)	.	?	41*	-24%	66*	.
CCOC(=O)c1sc(NC(=O)Nc2ccccc2F)nc1C	?	-56%	86*	-1%	75*	2.2µM*
O=C(/C=C/c1ccc(-c2ccccc2[N+](=O)[O-])o1)c1ccc(Br)cc1	12%	6%	11	-4%	12	4%
C=CCNC(=O)NC(=O)COC(=O)CC(NC(N)=O)c1ccc(Cl)cc1 (configuration not stated)	-3%	23%	-5	2%	10	18%
O=C(NCCCN1CCOCC1)C(=O)N/N=C/c1c(Cl)cccc1Cl	2%	4%	-1	-10%	8	-13%[46.1 µM]
[O-]/[N+](=C\C=C\c1ccccc1)c1ccccc1	.	126%	50*	72%	133*	.
Cc1c(Cl)cccc1NC(=O)Nc1cc(C(C)(C)C)nn1C	-9%[46.1 µM]	?	-2	?	-13	-24%[46.1 µM]
CC(=O)n1nc(-c2ccccc2)nc1NCc1ccc(N(C)C)cc1	?	?	45*	37%	68*	13%[46.1 µM]
O=[N+]([O-])c1ccccc1NCCOc1ccccc1	?	31%	73*	76%	72*	-15%
CC[C@H](C)[C@H](NC(=O)[C@@H]1CCCN1C(=O)[C@H](C)NC(=O)[C@H](CC(N)=O)NC(=O)[C@@H]1CCCN1C(=O)[C@@H]1CCCN1C(=O)[C@H](CCCN=C(N)N)NC(=O)[C@H](Cc1ccc(O)cc1)NC(=O)[C@H](C)NC(=O)[C@@H]1CCCN1C(=O)[C@@H]1CCCN1C(=O)[C@@H](N)[C@@H](C)O)C(=O)N[C@@H](CC(C)C)C(=O)O	.	.	-2	.	-6	.
NC(=O)NCCC1=CCCCC1	.	21%	-3	.	-10	-1%
O=C(NCc1cccnc1)/C(=C/c1ccc(-c2ccc(Cl)cc2)o1)S(=O)(=O)c1ccccc1	18µM*	3.3µM*	-1	6.6µM*	-21	?
CC(C)(C)c1cc(NC(=O)Nc2ccc(Cl)cc2Cl)no1	3%	-21%	19*	?	78*	?
COc1ccc(CN2CCN(c3cccc(C)c3C)CC2)cc1OC	-2%	.	1	.	-11	4%
CCc1c(C)sc(NC(=O)CN2CCN(C(=O)c3ccco3)CC2)c1C(=O)OC	3.5µM*	19%	16*	?	37	?
Nc1cc(Cl)ccc1Oc1ccccc1	-8%	-1%	-1	58%	-8	-4%
C/C(=N/NC(=O)CNC(=O)CCc1ccccc1)c1ccc(Cl)cc1	16%	74%	7.1*	63%	20	-28%
CCn1c(C)nc2c(C)[n+](CC(=O)c3ccc(Br)cc3)ccc21	14%[46.1 µM]	?	25*	-98%	61*	?
CCN(CC)CCCNC1=C(Cl)C(=O)c2ccccc2C1=O	?	?	2	?	30	?
CN(C)S(=O)(=O)c1ccc(N2CCCC2)c(C(=O)NCC2CCCCC2)c1	.	?	-1	9.3µM*	-17	.
O=C(c1ccc(Cn2c(=O)[nH]c3ccccc3c2=O)cc1)N1CCN(c2ccccc2)CC1	1%	3.3µM*	-2	?	3	6%
O=C(NC1CC1)c1cccc(Nc2ccc(-c3ccc4c(c3)OCCO4)nn2)c1	?	13%[5.75 µM]	31*	?	55*	?
Cn1c(SCC(=O)N2CCN(S(=O)(=O)c3ccccc3)CC2)nc2ccccc21	-5%	?	10	?	-18	-1%
